# This is part of a sample that, as a whole, favours compounds with a hit. Of some 83,000 tested, about 20% had one in any assay.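 Interpretation: 100, growth as untreated; towards 0, rising growth inhibition; 0, no net growth; 0 to -100, cell death. Compounds scoring below 10 were considered active.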 A number with no mark means an inactive call. Calls of active or inactive are those of the source.
# What was measured:
# Assay in all cases: NCI-60 one-dose screen, 48 h (100 = growth as untreated, 0 = no growth, -100 = all killed)
# Settings in all cases: 10 µM unless noted
# HCT-15 colon = test system: HCT-15 colon
# HT29 colon = test system: HT29 colon
# SNB-75 CNS = test system: SNB-75 CNS
# SNB-19 CNS = test system: SNB-19 CNS
# U251 CNS = test system: U251 CNS
# PC-3 prostate = test system: PC-3 prostate
# SK-MEL-5 melanoma = test system: SK-MEL-5 melanoma
# UACC-62 melanoma = test system: UACC-62 melanoma
# SK-MEL-28 melanoma = test system: SK-MEL-28 melanoma
# LOX IMVI melanoma = test system: LOX IMVI melanoma
SMILES,growth (HCT-15 colon),growth (HT29 colon),growth (SNB-75 CNS),growth (SNB-19 CNS),growth (U251 CNS),growth (PC-3 prostate),growth (SK-MEL-5 melanoma),growth (UACC-62 melanoma),growth (SK-MEL-28 melanoma),growth (LOX IMVI melanoma)
O=C(CCSc1nnc2n(Cc3ccccc3)c(=O)c3c4c(sc3n12)CCCC4)N1CCN(c2ccccc2)CC1,96.9%,93.7%,93.5%,99.8%,106%,102%,99.9%,108%,87.4%,
CCCCNC(=O)Oc1ccc(/C(=C(/C)Cc2ccc(OC)cc2)c2ccc(OCCN3CCCCCC3)cc2)cc1,27.8%,3.69% (active),79.2%,85.8%,62.5%,65.5%,82.7%,,95%,14%
CCCCCCCC/C=C\CCCCCCCCOc1ccc(CC(=O)NCC[N+]2(C)CCOCC2)cc1,90.8%,36.9%,41.2%,38.7%,15.4%,12.5%,99%,,93.7%,84.2%
CS(=O)(=O)Nc1cc(-c2ccc3ncc(C#N)c(Nc4ccc(F)c(Cl)c4)c3c2)cnc1Cl,8.1% (active),1.84% (active),-6.88% (active),14.3%,-15.4% (active),8.23% (active),-90% (active),-10.7% (active),5.07% (active),
O=C1/C(=C/c2ccc(F)cc2)CN(C(=O)C(Cl)Cl)C/C1=C\c1ccc(F)cc1,-57.9% (active),-24.7% (active),-61.2% (active),-87% (active),-95.5% (active),-74.3% (active),-64.9% (active),,-72.1% (active),-90.2% (active)
[2H]C([2H])([2H])Oc1ccc(F)cc1/C=C/C(=O)/C=C(O)/C=C/c1cc(F)ccc1OC([2H])([2H])[2H],79.9%,98.8%,94.9%,91.8%,76.8%,93.1%,92.8%,80.6%,116%,
O=C(/C=C/c1cccc(Cl)c1Cl)Nc1ncc(Cc2ccccc2Cl)s1,21.1%,11.9%,36.4%,47.2%,50.9%,56.5%,45.8%,,58.6%,44.7%
CC(C)(C)c1cc(Cl)c(O)c(CNCCO)c1,99.7%,107%,90.1%,113%,112%,112%,100%,107%,103%,
CNC(C)[C@H]1CCC2C3CC=C4C(=O)[C@@H](NC(=O)C=C(C)C)CC[C@]4(C)C3CC[C@@]21C (some centres not stated),-54.1% (active),-52% (active),22.5%,53.4%,18.2%,6.67% (active),-89.8% (active),-67.2% (active),-86.1% (active),
Cc1ccc(/C=C/C(=O)c2ccc(-n3cc(CN4CCN(c5cc6c(cc5F)c(=O)c(C(=O)O)cn6C5CC5)CC4)nn3)cc2)cc1,97.6%,98.9%,70.8%,86.4%,73.1%,89.6%,86.2%,,100%,56.9%
O=C(O)c1cn(C2CC2)c2cc(N3CCN(C(=O)Nc4nc(-c5ccc(Br)cc5)cs4)CC3)c(F)cc2c1=O,14.3%,9.27% (active),24%,19.7%,12.7%,19.2%,-41% (active),,42.2%,-9.03% (active)
COc1ccc(NC(=O)Nc2ccc(OCCCCCC(=O)NO)cc2)cc1,117%,88.8%,93.2%,102%,101%,97.8%,,89.4%,103%,96.4%
NC(=O)c1c(NC(=O)c2cccs2)sc2c1CCC(=O)C2,16.2%,46.3%,28.3%,40.2%,14.9%,10.5%,,4.69% (active),50.7%,30.3%

# Source: PubChem BioAssay (NCI)
